A selection: hits, their analogues and other compounds. The true share with any hit is near 5.8%.
PINK1 modulator = PINK1 expression modulation | PINK1 immunofluorescence, high-content cytometry, 24 h | Potency, µM (series often up to 76.6 µM), inactives show at the highest dose activation (PINK1 increase), usual class: activators | 0.2% of 410,000 active | AID 624263; active means well fitted activation curve with a large enough effect; inconclusive means small, poorly fitted or top-dose-only effect; cell line not stated here; further: % of control where 0% means no effect; nearly all actives have a fitted effect of over 65% in size
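Stable cell line, 250 cells/well, 12 h attachment; compounds pinned at 5 concentrations, 24 h; CCCP control. Fixed with nuclear dye, primary antibodies 12 h at 10 degrees C, secondary plus cell stain; laser-scanning cytometer read.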
KB-V1 MDR tox = KB-V1 MDR subline cytotoxicity | KB-V1 MDR cells viability, CellTiter-Glo, 72 h | Potency, µM (doses to about 46.1 µM), usual class: cytotoxic | 3.4% of 400,000 active; further: on the % scale 0 is the no-effect control and ±100 the full control effect; nearly all actives have a fitted effect of over 60% in size
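Drug-selected KB-V1 cells, grown in DMEM lacking phenol red with 10% FBS, receive compound titrations; after three days at 37 degrees C, surviving cell ATP is quantified by CellTiter-Glo luminescence and responses normalized and curve-fitted.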
MCF10A rereplic = DNA re-replication induction in MCF 10a cells. MCF 10A DNA re-replication, Hoechst nuclear intensity, 48 h. Potency, µM (doses to about 46.1 µM), for inactives: at the highest dose activity, positive = re-replication, hits mostly activators. 2.9% of 350,000 active. AID 624296; further: % of control where 0% means no effect; nearly all actives have a fitted effect of over 50% in size
KB-3-1 tox = KB-3-1 parental cell cytotoxicity | KB-3-1 viability, CellTiter-Glo ATP luminescence, 72 h | Potency, µM (highest dose often 46.1 µM), usual class: cytotoxic | AID 1347075 | 1.4% of 400,000 active; further: on the % scale 0 is the no-effect control and ±100 the full control effect; nearly all actives have a fitted effect of over 60% in size
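Screening of KB-3-1 cells (DMEM, 10% FBS, phenol-red free) ran from lowest to highest compound concentration; after 72 h at 37 °C viability was read luminescently and curves fitted.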
SW480 rereplic = induces DNA re-replication in SW480 colon adenocarcinoma cells; SW480 DNA re-replication, Hoechst DNA content imaging, 48 h; Potency, µM (highest dose often 46.1 µM), without a hit: at the top dose re-replication activation, most hits filed as activators; 1.8% of 340,000 active; AID 624297; further: % of control where 0% means no effect; nearly all actives have a fitted effect of over 55% in size
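Image-based DNA-content assay: after two days of treatment, nuclei were labelled with the DNA dye Hoechst and imaged, and hits were compounds raising the count of nuclei showing high fluorescence intensity.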
12-LOX inh = blocks human arachidonate 12S-lipoxygenase; P18054; purified 12hLO, xylenol orange hydroperoxide absorbance; Potency, µM (highest dose often 108 µM), inactives show top-dose activity change, negative = inhibition, hits mostly inhibitors; 1.1% of 580,000 active; AID 1671190; further: on the % scale 0 is the no-effect control and ±100 the full control effect
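Hydroperoxide product was detected by ferrous iron/xylenol orange as the 573 to 405 nm absorbance ratio. Arachidonic acid at 40 uM (final) was turned over for 30 min at room temperature by 150 nM human 12hLO, pH 7.0 Hepes buffer, after 15 min compound preincubation.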
An asterisk follows results filed as active; i = inactive; ? = inconclusive; . = no result given; ! = repeats disagree; [ ] = dose if it differs, or a comment. Unless noted, the call rests on the fitted dose curve; in most records, active means well fitted curve in the direction sought with a large enough effect; inconclusive means small, poorly fitted or top-dose-only effect, or another doubt; inactive means no such curve, though single readings can be large; an effect the other way counts as inactive or inconclusive. Potency means the concentration at half of the fitted maximal effect.

SMILES	PINK1 modulator	KB-V1 MDR tox	MCF10A rereplic	KB-3-1 tox	SW480 rereplic	12-LOX inh
CCOc1ccc(NC(=O)c2c(NC(=O)CNCCN3CCOCC3)sc3c2CCC3)cc1	0%	i	-7%	i	7.3µM*	i
CCN1C(=O)CCN(C2CCCC2)c2nc(Nc3ccc(C(=O)NC4CCN(C)CC4)cc3OC)ncc21	14%	i	10µM*	9.2µM*	18%[9.22 µM]	?
C#CCOCCOCCOCCNc1nc(N2CCN(C(=O)CCCCCCCCCCNC(=O)Cn3cc(C[C@@H](C)O)nn3)CC2)nc(N2CCN(C(=O)CCCCCCCCCCNC(=O)[C@H](CO)n3cc(CCCSC)nn3)CC2)n1	1%	?	6.5µM*	i	8%	?
CCCCn1c(-c2ccc(Br)cc2F)nc2c1c(=O)[nH]c(=O)n2CC(C)C	-3%	i	18µM*	i	1%	?
CC[C@@]12CCCN3CCc4c(n(c5ccccc45)C(=O)C1)[C@H]32	.	.	?	.	11µM*	.
COc1ccc(C2c3[nH]c4ccc(OC)cc4c3CCN2C(=O)Nc2ccccc2)cc1 (stereo unspecified)	-1%	?	.	10µM*	.	-13%
COc1cccc(C(=O)C(C#N)=C(SC)SC)c1	1%	i	?	i	?	-29%
NC(CSC(c1ccccc1)(c1ccccc1)c1ccc2c(c1)OCO2)C(=O)O (stereo unspecified)	7%	i	.	i	.	13µM*
CN(C)C(=O)/C(C#N)=C\c1cc(Br)c(Sc2ccc(Cl)cc2)o1	5%	16µM*	4%	i	2%	.
CNc1cc([N+](=O)[O-])ccc1OCc1ccccc1	0%	i	11%	i	-5%	11%
CN(c1ccccc1)S(=O)(=O)c1ccc(C(=O)Nc2nnc(-c3ccco3)o2)cc1	1%	?	3%	?	21µM*	?
CC1CC(C)CN(C(=O)c2ccc(NC(=O)c3ccc(=O)[nH]c3)cc2)C1 (stereo unspecified)	0%	i	4%	i	2%	15%
N/C(=N/O)c1cccc(CN2CCOCC2)c1	.	.	.	.	.	-9%
COc1ccc(CCNc2ncnc3sccc23)cc1OC	2%	?	12%	?	-5%	-6%
COc1ccc(CCC(=O)N2CCN(c3nnc4ccc(Cl)cn34)CC2)cc1	.	.	.	.	.	68%
CCOc1ccc(CNC(=O)CC(C)S(=O)(=O)c2ccc3c(c2)NC(=O)CO3)cc1OC (stereo unspecified)	.	.	.	.	.	23%
Cc1ccc(C(=O)N/C(=C\c2ccc(-c3ccccc3[N+](=O)[O-])o2)C(=O)NCCCN(C)C)cc1	0%	i	11%	i	2%	1%
CCCCn1c(CCl)nc2cc(S(=O)(=O)N3CCOCC3)ccc21	-2%	?	?	?	13µM*	3%
Cc1cccc(-n2ccnc2SC2CCCCC2=O)c1C (stereo unspecified)	.	.	.	.	.	-18%
Cc1ccc(C(NC(=O)c2ccccc2)c2cccnc2)cc1C (stereo unspecified)	.	.	.	.	.	-2%
Cn1c(=O)c2c(nc(SCc3nc(N)nc(N4CCCCC4)n3)n2C)n(C)c1=O	-3%	15µM*	-45%	?	27%	11%
CC[n+]1c(/C=C/c2ccc(OC)c(OC)c2)ccc2ccccc21	2%	i	18%	i	-2%	7.9µM*
Cc1ccc(NC(=S)NNC(=O)c2nn(C)cc2Cl)cc1	1%	i	1%	i	-12%	1%
Cc1ccc(-c2noc(COc3ccc4c(C)cc(=O)oc4c3)n2)cc1	.	.	.	.	.	5%
CCc1nnc(NC(=O)CSc2nc(-c3ccc(F)cc3)cc(-c3ccccc3)c2C#N)s1	9%	i	12µM*	i	10%	-30%
Cc1ccc2nc(Cl)c3cc(C(=O)NCCCN(C)Cc4ccccc4)sc3c2c1	-2%	i	.	i	.	3%
COc1cc(/C=N/Nc2ncnc3sc4c(c23)CCC4)ccc1O	-1%	i	?	?	23µM*	-6%

Source: PubChem
